Screens (PubChem BioAssay)
Most compounds without a hit are left out; they make up all but 5.7% or so of the library.
HT1080NT lethal – qHTS for induction of synthetic lethality in tumor cells producing 2HG: qHTS for the HT-1080-NT fibrosarcoma cell line | 1.6% of 360,000 active | Potency, µM (top dose mostly 46.1 µM), for inactives: at the highest dose activity, negative = less viability, most hits filed as cytotoxic | HT-1080-NT fibrosarcoma viability, CellTiter-Glo ATP luminescence, 48 h;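 further: NT is the 2HG producing partner of a matched IDH1 knockdown line; 0% = DMSO-treated cells and -100% = media-only wells without cells; nearly all actives have a fitted effect of over 55% in size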
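Fibrosarcoma NT cells, 750 per well in 5% FBS RPMI, were exposed to compound for 48 hours. Viability: CellTiter-Glo luminescence.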
HT1080 IDH1KD tx – qHTS for induction of synthetic lethality in tumor cells producing 2HG: qHTS for the HT-1080-IDH1KD cell line | 2% of 360,000 active | Potency, µM (doses to about 46.1 µM), inactives show at the highest dose activity, negative = toxicity, usual class: cytotoxic | HT-1080 IDH1 knockdown viability, ATP luminescence, 48 h | AID 686971, 2013;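 further: 0% = DMSO wells and -100% = cell-free medium wells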
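IDH1KD HT-1080 cells, 750/well, RPMI + 5% FBS; compound pinned after 2 h settling; 48 h, 37 °C; CellTiter-Glo luminescence; % activity normalised to DMSO and no-cell wells; curves fitted, classed by r2 and efficacy.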
KB-3-1 cytotox – qHTS assay for MDR1-selective chemotherapeutics: Primary screen using the parental adenocarcinoma cell KB-3-1; Potency, µM (top dose mostly 46.1 µM), usual class: cytotoxic; KB-3-1 viability, CellTiter-Glo ATP luminescence, 72 h; 1.4% of 400,000 active; further: nearly all actives have a fitted effect of over 60% in size
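Cytotoxicity measured as CellTiter-Glo luminescence after 72 h at 37 C. Compound titrations were pinned onto drug-naive KB-3-1 parental adenocarcinoma cells grown in DMEM with 10% FBS, and normalized data fitted to concentration-response curves.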
KB-V1 MDR tox – qHTS assay for MDR1-selective chemotherapeutics: Primary screen using the drug-selected MDR subline cells KB-V1 | KB-V1 MDR cells viability, CellTiter-Glo, 72 h | Potency, µM (titrated, usually from 46.1 µM), hits mostly cytotoxic | 3.4% of 400,000 active; further: nearly all actives have a fitted effect of over 60% in size
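Cytotoxicity toward P-gp-expressing KB-V1 cells was determined as loss of CellTiter-Glo luminescence after 72 h at 37 degrees C. Compounds were tested in quantitative HTS format across a concentration range, with curves fitted to normalized data.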
* marks the source's active call; other numbers are inactive results; i = inactive; ? = inconclusive; / = not tested or not shown; ! = a repeat was not active. The call rests on the fitted dose curve; in most records, active means well fitted curve in the direction sought with a large enough effect; inconclusive means small, poorly fitted or top-dose-only effect, or another doubt; inactive means no such curve, though single readings can be large; an effect the other way counts as inactive or inconclusive. Unless noted, on the % scale 0 is the no-effect control and ±100 the full control effect; potency means the concentration at half of the fitted maximal effect.

SMILES	HT1080NT lethal	HT1080 IDH1KD tx	KB-3-1 cytotox	KB-V1 MDR tox
COC(=O)c1c(C)oc2ccc(NS(=O)(=O)c3cc(OC)ccc3OC)cc12	?	?	26µM*	10µM*
COc1ccc(C)cc1NC(=O)COc1cc(=O)n(C)c2ccccc12	/	/	i	?
O=C(Cn1c(=O)n(Cc2ccccc2)c(=O)c2oc3ccccc3c21)Nc1ccc(Cl)cc1	/	/	i	i
CC1CCCCN1c1ncnc2ccccc12 (stereo not drawn)	18µM*	1%	?	?
C[C@@H](C(=O)NCCc1c[nH]c2ccccc12)[C@H]1C[C@]1(C)[C@H](NC(=O)OCc1ccccc1)c1ccccc1	-10%	-14%	16µM*	i
O=C(NNC(=O)c1cc2cc(Br)ccc2oc1=O)c1ccc(O)cc1O	?	1.8µM*	i	?
O=C(Nc1nc(-c2ccc(Cl)s2)cs1)c1ccncc1	1%	-3%	?	6.5µM*
CCCn1nc(C(=O)NNC(=O)c2ccc(OC(F)F)cc2)c2ccccc2c1=O	2%	1%	i	i
COc1ccc(NC(=O)N(Cc2cc3cc(C)ccc3[nH]c2=O)CC2CCCO2)cc1 (stereo not drawn)	-20%	-14%	i	i
O=C(COCc1cc(-c2ccc(F)cc2)on1)Nc1cccc(C(F)(F)F)c1	/	/	i	i
Cc1ccc(S(=O)(=O)N2CCCCC2)cc1NC(=O)C1CCC1	-1%	8%	i	23µM*
COc1ccccc1NC(=O)c1cnc(Nc2ccccc2OC)c2ccccc12	3.7µM*	?	18µM*	9.2µM*
CC12CCC(C)(c3nc4ccccc4nc31)C2(C)C	0%	7%	i	i
Cc1cc(C)c2c(n1)sc1c(=O)n(-c3ccccc3C(F)(F)F)nnc12	/	/	?	i
COc1ccc(CNC(=O)C2(C)Cc3c(-c4ccccc4)ccnc3O2)cc1OC (stereo not drawn)	-20%	-28%	i	i
CCCCC1(COC(=O)CCC(=O)O)C(=O)N(c2ccccc2)N(c2ccccc2)C1=O	-8%	5%	i	i
O=C(Nc1nc(-c2nc3ccccc3s2)cs1)c1ccc(S(=O)(=O)N2CCOCC2)cc1	?	?	?	4.6µM*
CC(C)c1ccc(-c2csc3ncnc(N4CCN(C)CC4)c23)cc1	16µM*	21µM*	i	i
N#CC(=C1C=CC(=NO)C(Cl)=C1)c1ccccc1	7.3µM*	5.8µM*	6.5µM*	?
CN1CCCC1CCNc1ncnc2ccc(-c3ccc4c(c3)OCO4)cc12 (stereo not drawn)	/	/	i	?
Cc1ccc(S(=O)(=O)Nc2ccccc2CNc2ncc(Br)cc2Br)cc1	-13%	-9%	?	2.9µM*
COc1ccc(N(C(=O)Cc2cccs2)C(C(=O)NC2CCCCC2)c2cccn2C)cc1OC (stereo not drawn)	1%	0%	i	i
Cc1[nH]c2c(C)cccc2c1CCNC(=O)c1ccc2c(c1[N+](=O)[O-])C(=O)c1ccccc1C2=O	16µM*	21µM*	?	i
O=C(CN1CCSC1=NCc1ccccc1)c1ccc(Cl)cc1	-3%	0%	i	16µM*
CNc1ccc(/C=C2\C=Cc3ccccc32)cc1I	/	/	i	?
SMILES	HT1080NT lethal	HT1080 IDH1KD tx	KB-3-1 cytotox	KB-V1 MDR tox
O=C(C1CCN(Cc2ccc(F)cc2)CC1)N(CCO)Cc1ccccc1	9%	14%	i	i
Cc1ccc(NC(=O)c2ccc(S(=O)(=O)N3CCCCCC3)cc2)nc1	?	-11%	i	?
COc1ccc(-c2cc3nc(NCc4ccc(C)cc4C)n(C)c(=O)c3s2)cc1OC	-2%	14%	15µM*	2.6µM*
Cc1ccsc1/C=N/Nc1nc(Cl)c(Cl)cc1Cl	2%	-1%	i	i
Cc1c(C#N)c(NC(=O)CCl)n(Cc2cccs2)c1C	16µM*	?	?	?
CCNc1nc(NC(C)C)nc(N(C#N)C(C)C(=O)N(CC)CC)n1 (stereo not drawn)	4%	-8%	i	i
Cc1ccc(C)c(NC(=O)CN(C)C(=O)c2cccc(S(=O)(=O)N3CCN(Cc4ccccc4)CC3)c2)c1	21µM*	?	?	?
COc1ccc(Cc2c(-c3ccco3)nc3c(C)cc(Br)cn23)c(C)c1	?	6.5µM*	?	i
CCCCOC(=O)c1c(C)oc2ccc(NS(=O)(=O)c3ccc4c5c(cccc35)C(=O)N4)cc12	-18%	-1%	?	15µM*
COc1ccc(C(=O)N2CC(=O)Nc3ccc(C)cc3C2c2ccc(F)cc2)c(OC)c1 (stereo not drawn)	/	/	i	i
CCn1c(=O)c2sccc2n2c(CCC(=O)Nc3ccc(F)cc3)nnc12	/	/	i	i
CC1CCN(C(=O)CSc2nc(-c3ccccc3)no2)CC1	/	/	i	i
O=C(CSc1nc2c(cnn2-c2ccc(F)cc2)c(=O)[nH]1)Nc1ccc(Br)cc1	/	/	i	i
COC(=O)c1cccc(C23CC4(C2)[C@H](CN(Cc2ccc(C(F)(F)F)cc2)[C@@H]4c2ccccc2)C3c2ccc(C(F)(F)F)cc2)c1 (stereo partly drawn)	-11%	-28%	13µM*	i
Cc1ccc2[nH]c3c(NCc4ccccc4)ncnc3c2c1	-16%	-23%	i	i
CCOc1cc(-c2cc(-c3ccc(C)o3)nc(N)c2C#N)ccc1O	?	?	?	23µM*
CCOc1ccccc1NC(=O)Cn1c(=O)n(CCCC(=O)NCCc2ccc(C)cc2)c(=O)c2ccccc21	/	/	i	i
Cc1sc2ncn(CC(=O)N3CCN(c4ccc(Cl)cc4)CC3)c(=O)c2c1S(=O)(=O)N1CCN(c2ncccn2)CC1	/	/	i	i
CCOC(=O)c1sc(NC(=O)C(C)Sc2nc(-c3ccccc3)cc(C(F)(F)F)n2)c(C(=O)OC)c1C (stereo not drawn)	/	/	i	i
Cc1ccc(NC(=O)CSC2=Nc3ccccc3C3CC=NN23)c(C)c1 (stereo not drawn)	9%	-3%	i	13µM*
O=C(Nc1cc(-c2ccc(F)c(F)c2)no1)c1ccccc1F	/	/	i	i
CCOC(=O)[C@]12CCC=C1N(Cc1ccc(Cl)cc1Cl)C(=O)[C@H](CC(=O)NCc1ccccc1)C2	?	?	i	?
Cc1c(C(=O)CN2CCN(c3ccccc3)CC2)c2ccccc2n1C	-19%	-11%	i	i
COc1ccc(Nc2cc(C)nc3ccc(OC)cc23)cc1	?	?	i	?
CC(C)OC(=O)/C(=C/c1ccc(Br)cc1)NC(=O)c1ccco1	-2%	-2%	i	16µM*
